Source: a collection of fitness landscapes (doi:10.1016/j.celrep.2020.107928)
Over roughly 81,000 sequences, “one-hybrid fitness for binding NBS DNA” has its median near -0.1; the highest 2% begin near 0.36. The sample holds the highest values, similar sequences and a random draw of the others, so the mix is not that of the screen.

B1: Caulobacter ParB omega fusion; a variant is named by its letters at X, in order, B8GW30 (parent)
chain: MESVVVGEPGMSEGRRGLGRGLSALLGEVDAAPAQAPGEQLGGSREAPIEILQRNPDQPRRTFREEDLEDLSNSIREKGVLQPILVRPSPDTAGEYQIVAGERAWRAAQRAGLKTVPIMVRELDDLAVLEIGIIENVQRADLNVLEEALSYKVLMEKFERTQENIAQTIGKSXSHVANXMRLLXLPDEVQSYLVSGELTAXHARAIAAAADPVALAKQIIEGGLSVRETEALARKAPNLSAGKSKGGRPPRVKDTDTQALESDLSSVLGLDVSIDHRGSTGTLTITYATLEQLDDLCNRLTRGI

Variants of: B1
Assay: one-hybrid fitness for binding NBS DNA (the Noc-binding site; scaled: cognate 1, non-cognate 0); higher = stronger binding
Conditions: with NBS DNA site
Summary of the method: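 Fitness is the rescaled log change in variant-to-wild-type read ratio, measured by Illumina sequencing of plasmids before and after bacterial one-hybrid selection. The scale puts cognate at 1 and non-cognate at 0. Selection of Caulobacter ParB libraries, four specificity codons randomised, took place in E. coli USO with a HIS3 reporter, site 19 bp from the promoter, over 48 hours at 37°C on M9-minus-histidine with 0.1 mM IPTG and 5 mM 3-AT.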

| Variant | one-hybrid fitness for binding NBS DNA |
| --- | --- |
| GSLV | ≤ 0.2 |
| QKHM | ≤ 0.2 |
| QKWG | ≤ 0.2 |
| QKCC | ≤ 0.2 |
| QKIT | 0.363 |
| QKCT | 0.475 |
| QKPT | 0.306 |
| QKHT | 0.549 |
| QKWT | 0.454 |
| QKCY | ≤ 0.2 |
| QKHC | ≤ 0.2 |
| QKYT | 0.511 |
| QAWT | 0.297 |
| SRNN | ≤ 0.2 |
| GDKC | ≤ 0.2 |
| RTGY | ≤ 0.2 |
| ARHT | ≤ 0.2 |
| RTFI | ≤ 0.2 |
| IIAL | ≤ 0.2 |
| HVSG | ≤ 0.2 |
| PVMQ | ≤ 0.2 |
| YSMW | ≤ 0.2 |
| LTAH | ≤ 0.2 |
| AHPT | ≤ 0.2 |
| QKGM | ≤ 0.2 |

| Variant | one-hybrid fitness for binding NBS DNA |
| --- | --- |
| NKRT | ≤ 0.2 |
| QKLT | 0.464 |
| QKST | 0.526 |
| QKLY | ≤ 0.2 |
| QKSM | ≤ 0.2 |
| DKRT | ≤ 0.2 |
| QKRT | 0.757 |
| QKSG | ≤ 0.2 |
| QKGT | 0.566 |
| QKGG | ≤ 0.2 |
| TSRY | ≤ 0.2 |
| RQHL | ≤ 0.2 |
| HCVL | ≤ 0.2 |
| SCSP | ≤ 0.2 |
| SVIR | ≤ 0.2 |
| DSRA | ≤ 0.2 |
| DIFG | ≤ 0.2 |
| WLHF | ≤ 0.2 |
| EQLL | ≤ 0.2 |
| LLDV | ≤ 0.2 |
| GYFR | ≤ 0.2 |
| QKDT | 0.401 |
| QKND | ≤ 0.2 |
| QKNN | 0.203 |
| QKNT | 0.639 |

| Variant | one-hybrid fitness for binding NBS DNA |
| --- | --- |
| GYDR | ≤ 0.2 |
| FATT | ≤ 0.2 |
| GEDG | ≤ 0.2 |
| RHGT | 0.344 |
| RCGT | 0.462 |
| RNGT | ≤ 0.2 |
| RAGF | ≤ 0.2 |
| RAGG | ≤ 0.2 |
| RIGT | 0.403 |
| RPGT | ≤ 0.2 |
| RAGT | 0.443 |
| RFGT | ≤ 0.2 |
| RIGQ | ≤ 0.2 |
| RSGT | 0.425 |
| CETT | ≤ 0.2 |
| LWGM | ≤ 0.2 |
| HAAD | ≤ 0.2 |
| HAFN | ≤ 0.2 |
| VLQG | ≤ 0.2 |
| QGVT | ≤ 0.2 |
| QKVG | ≤ 0.2 |
| QKVT | 0.44 |
| DKKT | ≤ 0.2 |
| QPVT | 0.269 |
| QKKT | 0.774 |

| Variant | one-hybrid fitness for binding NBS DNA |
| --- | --- |
| QCVT | 0.428 |
| CKVS | ≤ 0.2 |
| ENAK | ≤ 0.2 |
| LWKN | ≤ 0.2 |
| VVCT | ≤ 0.2 |
| GSCC | ≤ 0.2 |
| HRFR | ≤ 0.2 |
| RRDD | ≤ 0.2 |
| RRNC | 0.343 |
| RRNS | 0.678 |
| RRDP | ≤ 0.2 |
| RRDS | 0.58 |
| RRNF | 0.281 |
| ADSL | ≤ 0.2 |
| MLMV | ≤ 0.2 |
| CATV | ≤ 0.2 |
| SVNP | ≤ 0.2 |
| VMPY | ≤ 0.2 |
| MHHD | ≤ 0.2 |
| QRLH | 0.453 |
| QRLN | 0.308 |
| QRLP | ≤ 0.2 |
| QCLH | ≤ 0.2 |
| QRLS | 0.603 |
| QRLD | ≤ 0.2 |
